Source: PubChem BioAssay AID743313 (Broad Institute, 2014)
The source made the active and inactive calls.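 Rule for the calls: active = cell killing with a fitted half-maximal concentration no more than twice the top valid dose used; inconclusive = flat curve with a moderate signal drop, or poor fit; inactive = the rest.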

Test: loss of HepG2 viability via ATP – cell-based, plate reader, dry powder, set 7, cytotoxicity control, dose response (AID 743313)

| SMILES | outcome |
| --- | --- |
| Cc1ccc(C(C)C)c(OCCn2c(CO)nc3ccccc32)c1 | inactive |
| Fc1ccc2[nH]c(=S)n(CCOc3ccccc3)c2c1 | inactive |
| Cc1ccc(C(C)C)c(OCCn2c(=S)[nH]c3cc(F)ccc32)c1 | inactive |
| O=c1[nH]c2ccccc2n1CCOc1ccccc1 | inactive |
| Fc1cccc2c1[nH]c(=S)n2CCOc1ccccc1 | inactive |
| COc1ccc(OCCn2c(=S)[nH]c3ccccc32)cc1 | inactive |
| Cc1ccccc1OCCn1c(=S)[nH]c2ccccc21 | inactive |
| Cc1cccc(OCCn2c(=S)[nH]c3c(F)cccc32)c1 | inactive |
| Cc1ccc(OCCn2c(C)nc3ccccc32)cc1 | inactive |
| CC(C)c1ccc(OCCn2c(=S)[nH]c3ccccc32)cc1 | inactive |
| COc1ccccc1OCCn1c(=S)[nH]c2ccccc21 | inactive |
| Cc1ccc(C(C)C)c(OCCn2c(=S)[nH]c3ccccc32)c1 | inactive |
| Cc1ccc(C(C)C)c(OCCn2c(=S)[nH]c3c(F)cccc32)c1 | inactive |
| Cc1ccc(OCCn2c(SCCO)nc3ccccc32)c(C(C)C)c1 | inactive |
| Cc1cccc(OCCn2c(=S)[nH]c3cc(F)ccc32)c1 | inactive |
| Cc1ccc(OCCn2cnc3ccccc32)c(C(C)C)c1 | inactive |
| Cc1cccc2[nH]c(=S)n(CCOc3ccccc3)c12 | inactive |
| CCOc1ccc(OCCn2c(=S)[nH]c3ccccc32)cc1 | inactive |
| Cc1cccc(OCCn2c(=S)[nH]c3ccccc32)c1 | inactive |
| Cc1ccc(OCCn2c(=S)[nH]c3ccccc32)c(C(C)C)c1 | inactive |
| Cc1ccc2c(c1)[nH]c(=S)n2CCOc1ccccc1 | inactive |
| Cc1ccc(OCCn2c(=S)[nH]c3ccccc32)c(C)c1 | inactive |
| Fc1cccc(OCCn2c(=S)[nH]c3ccccc32)c1 | inactive |
| c1ccc(OCCn2cnc3ccccc32)cc1 | inactive |
| Fc1ccccc1OCCn1c(=S)[nH]c2ccccc21 | inactive |
| Cc1cccc(OCCn2c(=S)[nH]c3ccccc32)c1C | inactive |
| Cc1ccc(OCCn2cnc3ccccc32)cc1 | inactive |

| SMILES | outcome |
| --- | --- |
| S=c1[nH]c2ccccc2n1CCOc1ccccc1Cl | inactive |
| CSc1nc2ccccc2n1CCOc1cc(C)ccc1C(C)C | inactive |
| CC(C)(C)c1ccc(OCCn2c(=S)[nH]c3ccccc32)cc1 | inactive |
| Cc1ccc(C(C)C)c(OCCn2c(=S)[nH]c3c(C)cccc32)c1 | inactive |
| Cc1ccc(C(C)C)c(OCCn2c(=S)[nH]c3ccc(F)cc32)c1 | inactive |
| COc1cccc(OCCn2c(=S)[nH]c3ccccc32)c1 | inactive |
| S=c1[nH]c2cccc(Cl)c2n1CCOc1ccccc1 | inactive |
| CC(C)(C)c1ccccc1OCCn1c(=S)[nH]c2ccccc21 | inactive |
| Fc1ccc(OCCn2c(=S)[nH]c3ccccc32)cc1 | inactive |
| Cc1cccc(OCCn2c(=S)[nH]c3ccc(C(F)(F)F)cc32)c1 | inactive |
| Cc1ccc(C)c(OCCn2c(=S)[nH]c3ccccc32)c1 | inactive |
| Cc1ccc(C(C)C)c(OCCn2c(=S)[nH]c3cccc(C)c32)c1 | inactive |
| CC(C)c1ccccc1NCCn1c(=S)[nH]c2ccccc21 | inactive |
| Cc1cccc(OCCn2c(=S)[nH]c3cc(C(F)(F)F)ccc32)c1 | inactive |
| COCc1nc2ccccc2n1CCOc1ccc(C(C)(C)C)cc1 | inactive |
| Cc1ccc(C(C)C)c(OCCn2c(=S)[nH]c3cccc(F)c32)c1 | inactive |
| Cc1ccc(C(C)C)c(OCCn2c(=S)[nH]c3c(Cl)cccc32)c1 | inactive |
| S=c1[nH]c2ccccc2n1CCOc1ccccc1 | inactive |
| S=c1[nH]c2ccccc2n1CCOc1ccc(Cl)cc1 | inactive |
| S=c1[nH]c2cc(Cl)ccc2n1CCOc1ccccc1 | inactive |
| CC(C)(C)c1ccc(OCCn2cnc3ccccc32)cc1 | inactive |
| Fc1ccc2c(c1)[nH]c(=S)n2CCOc1ccccc1 | inactive |
| CC(C)c1ccccc1OCCn1c(=S)[nH]c2ccccc21 | inactive |
| Cc1ccc(OCCn2c(=S)[nH]c3ccccc32)cc1 | inactive |
| Cc1ccc(C(C)C)c(OCCn2c(=S)[nH]c3cccc(Cl)c32)c1 | inactive |
| Cc1ccc(C(C)C)c(OCCn2c(=S)[nH]c3ccc(Cl)cc32)c1 | inactive |
